Experimental data from PubChem BioAssay (NCI).
About 83,000 compounds went through this panel and 20% of them were active in at least one assay; those are over-represented in the sample as a whole.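 How to read the values: 0–100, growth inhibition (40 = 60% inhibited); 0, no net growth; -100 to 0, cell death (-40 = 40% of starting cells died; -100 = all dead).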 Values without a mark were called inactive. The source made the active and inactive calls. Where a SMILES comes first, the peptide text is derived from it. [ ]: non-standard residue; d: D form. ξ: configuration not given here. ξD = NC(CC(=O)O)C(=O)O

tested on: SN12C renal; assay: NCI-60 one-dose screen, 48 h (100 = growth as untreated, 0 = no growth, -100 = all killed); conditions: 10 µM unless noted
Protocol: Growth inhibition of the SN12C human tumor cell line is measured as a screen for anti-cancer activity. Cells are grown in 96 well plates and exposed to the test compound for 48 hours. Compounds are tested at a single concentration, which is 10^-5 M for most compounds. The reported endpoint is percent growth (GI% or GIPRCNT), where numbers from 0 - 100% represent growth inhibition, and numbers from -100% - 0 represent cell death. For example, a value of 40 represents 60% growth inhibition. A value of 0 means no net growth occurred over the course of the experiment. A value of -40 indicates 40% of cells at the beginning of the experiment died by the end of the experiment. A value of -100 means all cells are dead at the end of the experiment.
NCI-60 Human Tumor Cell Lines Screen was performed using the standard one-dose NCI protocol, which is described in more detail at https://dtp.cancer.gov/discovery_development/nci-60/default.htm.
Compounds with GIPRCNT values below 10 were considered active. Activity score was based on GIPRCNT using the following formula: […]
Score is 0 for GIPRCNT values of 100 or above, 50 for GIPRCNT values of 0, and 100 for GIPRCNT values of -100.

**Q.** With `CCCCCCC1N=C(N)N=C(N)N1c1cccc(Cl)c1` (stereo not given) as the molecule, how does the growth read?
**A.** 26.8%

**Q.** For `CCCCCCCCC(=O)OCCCC(CCC(CCC1CCCO1)OC(=O)CCCCCCCC)OC(=O)CCCCCCCC` (stereo not given), which growth is on record?
**A.** 92.9%

**Q.** With `CCc1oc2ccccc2c1C(=O)c1cc(Br)c(O)c(Br)c1` as the molecule, how does the growth read?
**A.** 78.4%

**Q.** Which growth does the source give for `O=C(O)c1ccc2c(c1)C(=O)c1ccccc1C2=O` here?
**A.** 94.6%

**Q.** How did the growth turn out when `O=C1C=CC(=O)N1C1CCCCCCCCCCC1` was run?
**A.** 82.9%

**Q.** `O=C(Nc1ccc(Cl)c(Cl)c1)Nc1ccccc1O` was tested. Which growth did it give?
**A.** 76.4%

**Q.** How did the growth turn out when `COc1ccc2nc3cc(Cl)ccc3c(NCCCCCN3CCCCC3)c2c1` was run?
**A.** 10.3%

**Q.** How did the growth turn out when `Nc1ccc(C(=O)/C=C/c2ccccc2)cc1` was run?
**A.** 98.4%

**Q.** `Cc1ccc(N2C(=O)C=CC2=O)cc1` was tested. Which growth did it give?
**A.** 93.7%

**Q.** Which growth does the source give for `S=C(S)OCN1CCOCC1` here?
**A.** 103%

**Q.** For `CC1=CC(=NC(=O)CBr)C=C/C1=N\S(=O)(=O)c1ccccc1`, which growth is on record?
**A.** 14.1%

**Q.** How did the growth turn out when `CC(/C=N/NC(N)=S)Cc1ccc(C(C)C)cc1` (stereo not given) was run?
**A.** 69.8%

**Q.** With `CC(C)(C)c1ccc(CCO)cc1` as the molecule, how does the growth read?
**A.** 91.8%

**Q.** How did the growth turn out when `c1ccc(-c2cc3cc4ccccc4cn3c2)cc1` was run?
**A.** 87.6%

**Q.** How did the growth turn out when `OC(Cc1cc(CC(O)(C(F)(F)F)C(F)(F)F)nc(CC(O)(C(F)(F)F)C(F)(F)F)c1)(C(F)(F)F)C(F)(F)F` was run?
**A.** 4.86% (active)

**Q.** `CC(C)c1ccc(Nc2n[nH]c(=S)s2)cc1` was tested. Which growth did it give?
**A.** 98.2%

**Q.** Which growth does the source give for `O=C1C=CC(=O)N1c1cc(Cl)c(Cl)cc1Cl` here?
**A.** 104%

**Q.** `O=C1/C(=C/c2ccccc2)CCC/C1=C\c1ccccc1` was tested. Which growth did it give?
**A.** 93.2%

**Q.** With `COc1cc(NCc2ccc3nc(N)nc(N)c3c2C)cc(OC)c1OC` (tested in a mixture with another compound) as the molecule, how does the growth read?
**A.** 44.7%

**Q.** How did the growth turn out when `CC(O)C(O)C(O)C(O)C(O)C(=O)NNc1ccccc1` (stereo not given) was run?
**A.** 90.5%

**Q.** How did the growth turn out when `CC(CSc1n[nH]c(=S)s1)c1ccccc1` (stereo not given) was run?
**A.** 101%

**Q.** Which growth does the source give for `COC(=O)Nc1nc2ccc(C3(c4ccc(F)cc4)OCCO3)cc2[nH]1` here?
**A.** 41.4%

**Q.** How did the growth turn out when `COc1ccc(/C=C2/C(=O)ON=C2C)cc1` was run?
**A.** 95.6%

**Q.** For `NCC(=O)NC(CC(=O)O)C(=O)O` (stereo not given) (H-Gly-[ξD]-OH), which growth is on record?
**A.** 99%

**Q.** Which growth does the source give for `Oc1ccc(Nc2ccc3ccccc3c2)cc1` here?
**A.** 64.8%

**Q.** For `O=C1C=CC(=O)N1c1cccc2c1CCCC2`, which growth is on record?
**A.** 97.2%

**Q.** Which growth does the source give for `C[n+]1ccccc1C[n+]1ccccc1` here?
**A.** 105%

**Q.** Which growth does the source give for `CCCCN(CCCC)CCCCCCCCCCO` here?
**A.** 107%

**Q.** For `OCCOSCCO`, which growth is on record?
**A.** 111%

**Q.** `S=C(SSC(=S)N1CCOCC1)N1CCOCC1` was tested. Which growth did it give?
**A.** 99.7%

**Q.** How did the growth turn out when `CC[n+]1ccc(Nc2ccc(NC(=O)c3ccc(Nc4cc[n+](CC)c5ccc([N+](=O)[O-])cc45)cc3)cc2)cc1` was run?
**A.** 86%

**Q.** Which growth does the source give for `NNc1ccc(Cl)cc1Cl` here?
**A.** 78.3%

**Q.** How did the growth turn out when `O=[N+]([O-])c1cc(-c2ccccc2)c(O)c([N+](=O)[O-])c1` was run?
**A.** 73.7%

**Q.** `CCOC(=O)c1cc(CC)sc1NC(=O)CC(C)=O` was tested. Which growth did it give?
**A.** 53%

**Q.** With `CC1=CC(=O)C=CC1(C)C(Cl)(Cl)Cl` (stereo not given) as the molecule, how does the growth read?
**A.** 88.8%

**Q.** Which growth does the source give for `COc1ccc(C(Cn2ccnc2)Sc2ccc(Cl)c(Cl)c2)cc1` (stereo not given) here?
**A.** 88.6%

**Q.** For `CCCCCC[C@@H](O)C/C=C\CCCCCCCC(=O)OCCOC`, which growth is on record?
**A.** 98.3%

**Q.** How did the growth turn out when `CC1(C)OC2C(COC(c3ccccc3)(c3ccccc3)c3ccccc3)OC(c3c[nH]c4c(N)ncnc34)C2O1` (stereo not given) was run?
**A.** 50.1%

**Q.** For `O=C(CCl)N1c2ccccc2Sc2c1ccc1ccccc21`, which growth is on record?
**A.** 73.8%

**Q.** For `CC(=O)Nc1ccc(C(=O)CCl)cc1`, which growth is on record?
**A.** 90.6%
